ERK EGF inh – qHTS Assay for Inhibitors of the ERK Signaling Pathway using a Homogeneous Screening Assay; Stimulation with EGF; HEK293-V1b, EGF-stimulated phospho-ERK AlphaScreen; Potency, µM (doses to about 11.5 µM), hits mostly inhibitors; 130,000 compounds, 0.41% hits; active = well fitted inhibition curve with a large enough effect; also: nearly all actives have a fitted effect of over 55% in size
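After overnight plating in 1% FBS, HEK293-V1b cells received test compound for half an hour, then a 5 min pulse of EGF (25 nM); ERK phosphorylation in lysates was read by bead-based AlphaScreen.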
Hits are given with their value. This is one part of a sample in which hits are shown more often than they occur.

For Cc1nn(-c2nnc(NCc3ccccc3)nn2)c(C)c1Br the results were ERK EGF inh 22µM.
For CCCC(=O)Nc1ccc(OC[C@@H](O)CNC(C)C)c(C(C)=O)c1 the results were ERK EGF inh inactive.
`CC(C)N=C(N)/N=C(\N)Nc1ccc(Cl)cc1` gave ERK EGF inh inactive.
CCC(C)(C)c1ccc(OCCCC[n+]2cccc(C)c2C)c(C(C)(C)CC)c1 was read as ERK EGF inh 32µM.
Cc1cccc(CS(=O)(=O)Cc2ccc(C(=O)NCc3cccs3)o2)c1 was read as ERK EGF inh inactive.
For O=C1/C(=C/c2ccncc2)SC(=S)N1Nc1ccccc1 the results were ERK EGF inh inactive.
Screening CCCCCCN(C(=O)CCCCCN1C(=O)NC(C2CCCCC2)C(C(=O)OCc2ccccc2)=C1C)C(C(=O)NCCCC)c1ccc(OCC(=O)OC)c(C(=O)OC)c1 (stereo not drawn) returned ERK EGF inh inactive.
For Cc1sc2ncnc(N/N=C/c3cccc(O)c3)c2c1C the results were ERK EGF inh inactive.
Cc1ccc2ncnc(Nc3cccc(C(=O)O)c3)c2c1 was read as ERK EGF inh inactive.
Screening Cc1ccc2c(c1)S/C(=C/c1ccc[n+](C)c1)N2CCO returned ERK EGF inh inactive.
`COc1cc(/C=N/O)ccc1OCc1ccc(Cl)cc1` gave ERK EGF inh inactive.
OCc1ccccc1O[C@H]1OC(CO)C(O)C(O)C1O (stereo partly drawn) was read as ERK EGF inh inactive.
COC(=O)c1ccc(C(NC(=O)OCc2ccccc2)/C(F)=C/[C@@H](C)C(=O)NCc2nc3ccccc3s2)cc1 (stereo partly drawn) was read as ERK EGF inh inactive.
Screening Cc1ccnc(NC(c2ccsc2)c2ccc3ccc(C)nc3c2O)c1 (stereo not drawn) returned ERK EGF inh 32µM.
Screening Nc1nc(-c2ccc(Cl)c(Cl)c2)c(-c2ccncc2)s1 returned ERK EGF inh inactive.
`O=S(=O)(Nc1nc2ccccc2nc1-[n+]1cccc(N=C([O-])c2ccccc2Cl)c1)c1ccccc1` gave ERK EGF inh inactive.
OC(CNCCC1C=Nc2ccccc21)Cn1c2ccc(Cl)cc2c2cc(Cl)ccc21 (stereo not drawn) was read as ERK EGF inh 22µM.
`Nc1ncnc2c1ncn2[C@@H]1O[C@H](COP(=O)(O)OP(=O)(O)O)[C@@H](O)[C@H]1O` gave ERK EGF inh inactive.
For COC(=O)[C@H](Cc1ccccc1)NC(=O)O[C@@H]1C(=O)c2cc(Br)ccc2O[C@H]1c1ccc2c(c1)OCO2 the results were ERK EGF inh inactive.
`Cc1cccc(CNc2nc(-c3cccnc3)nc3ccccc23)c1` gave ERK EGF inh 32µM.
`COc1cccc(/C=N/NC(=O)CNC(=O)COc2ccccc2)c1O` gave ERK EGF inh inactive.
c1cncc(CNc2ncnc3ccc(-c4cccnc4)cc23)c1 was read as ERK EGF inh inactive.
For CN1/C(=C\C(=S)NC(=O)c2ccc([N+](=O)[O-])cc2)C(C)(C)c2ccccc21 the results were ERK EGF inh inactive.
Cc1cc(=O)[nH]c(NCc2ccccc2)n1 was read as ERK EGF inh inactive.
`N#C/C(C(N)=O)=c1/ccc2c(c1)N1C3=C(CCCC3)CC3CCCCC31N=2` (stereo not drawn) gave ERK EGF inh 7.9µM.
CC1CCCN(C2=C(NS(=O)(=O)c3ccc(Cl)cc3)C(=O)c3ccccc3C2=O)C1 (stereo not drawn) was read as ERK EGF inh 10µM.
`C[C@H]1[C@H]2CC[C@H]3C4CC=C5C[C@@H](N(C)C)CC[C@]5(C)C4CC[C@]23CN1C` (stereo partly drawn) gave ERK EGF inh inactive.
O=[N+]([O-])c1ccc(Nc2nc(Cl)nc(NCCO)n2)cc1 was read as ERK EGF inh inactive.
CC(=O)N1[C@H](Cc2ccccc2)C=C[C@]1(C)C(=O)NCc1cc(F)cc(C(F)(F)F)c1 was read as ERK EGF inh inactive.
CCc1ccccc1NC(=S)N1CCC(NC(=O)c2ccc(OC)cc2)CC1 was read as ERK EGF inh inactive.
Screening COc1cccc([C@@H]2Oc3ccc(Br)cc3C(=O)[C@H]2OC(=O)NCc2ccco2)c1 returned ERK EGF inh inactive.
`COC(=O)c1c(NC(=O)CCNCc2ccco2)sc2c1CCC2` gave ERK EGF inh inactive.
CC(C)NC(=O)N1CCCC2(CCN(C(=O)c3csnn3)CC2)C1 was read as ERK EGF inh inactive.
For O=C(O)c1ccccc1C(=O)c1ccc(N2CCCC2)c([N+](=O)[O-])c1 the results were ERK EGF inh inactive.
`CCN1C(=O)/C(=C/C2=Cc3ccccc3OC2C)SC1=S` (stereo not drawn) gave ERK EGF inh 16µM.
